Bioassay records: PubChem BioAssay, National Center for Advancing Translational Sciences (NCATS)
RXFP1 antagonist – antagonists of human relaxin receptor RXFP1. activity change, negative = inhibition, % at 57.5 µM. AID 1259400. hit rate 0.59% among 350,000. HEK293-RXFP1, relaxin-stimulated cAMP HTRF, 30 min; stronger effect = lower value;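 active = activity change of -60% or lower, but not beyond a set lower limit; inconclusive = change between -60% and -40%, or beyond the set limit; inactive = change above -40%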
Target sequence (Q9HBX9 whole entry, looked up): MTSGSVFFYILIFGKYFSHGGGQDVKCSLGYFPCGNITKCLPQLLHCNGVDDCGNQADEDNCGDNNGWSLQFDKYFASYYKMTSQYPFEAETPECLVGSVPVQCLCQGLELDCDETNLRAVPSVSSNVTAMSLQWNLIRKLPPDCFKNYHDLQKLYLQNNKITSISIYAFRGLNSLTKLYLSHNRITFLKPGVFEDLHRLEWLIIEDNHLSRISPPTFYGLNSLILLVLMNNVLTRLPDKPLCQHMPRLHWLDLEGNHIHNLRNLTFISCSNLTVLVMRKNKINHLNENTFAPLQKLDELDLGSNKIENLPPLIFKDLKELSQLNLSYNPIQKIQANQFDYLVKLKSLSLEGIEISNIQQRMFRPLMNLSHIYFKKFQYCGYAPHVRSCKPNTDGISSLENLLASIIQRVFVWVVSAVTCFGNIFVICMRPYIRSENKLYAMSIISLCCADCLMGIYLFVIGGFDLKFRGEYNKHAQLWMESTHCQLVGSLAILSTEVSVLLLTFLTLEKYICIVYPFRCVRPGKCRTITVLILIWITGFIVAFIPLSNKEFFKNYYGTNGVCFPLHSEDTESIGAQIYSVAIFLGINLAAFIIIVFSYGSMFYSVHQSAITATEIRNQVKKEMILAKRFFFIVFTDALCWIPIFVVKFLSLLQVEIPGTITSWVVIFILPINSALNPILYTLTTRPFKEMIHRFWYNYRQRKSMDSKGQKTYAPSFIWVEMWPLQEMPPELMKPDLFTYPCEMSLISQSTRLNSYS
hERG WT inh – blocks the wildtype human KCNH2 potassium channel; Q12809; U2OS, BacMam KCNH2, thallium flux FluxOr; stronger effect = lower value; activity change, % at 1.84 µM; hit rate 0.37% among 340,000;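 active = maximum activity change below -70%; inconclusive = maximum activity change between -70% and -50%; inactive = maximum activity change above -50%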
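U2OS cells were transduced with wild-type KCNH2 virus (2.03 x 10^8 / mL) for 4 h at room temperature, then cultured overnight at 37 C. Thallium flux was read with FluxOr dye. Rate constants were normalized to DMSO controls.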
RXFP1 ag – activates the human relaxin receptor RXFP1; Potency, µM (series often up to 57.5 µM), most hits filed as activators; AID 2676; hit rate 0.3% among 370,000; HEK293T-RXFP1 cAMP TR-FRET, 30 min; response scale: percent of porcine relaxin response, buffer zero; active = well fitted activation curve with a large enough effect; inconclusive = small, poorly fitted or top-dose-only effect; also: nearly all actives have a fitted effect of over 60% in size
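HEK293 cells stably expressing RXFP1, treated 30 min at 37C with compounds plus PDE4 inhibitor Ro 20174; cAMP measured by HTRF TR-FRET. Normalized to buffer and 29 nM porcine relaxin; EC50 by Hill fit.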
KCNH2 3.1 inh – blocks the human KCNH2 3.1 channel isoform | U2OS KCNH2 3.1, thallium flux FluxOr; stronger effect = lower value | activity change, % (tested at about 1.8 µM) | hit rate 0.95% among 340,000;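 active = maximum activity change below -70%; inconclusive = maximum activity change from -70% to -50%; inactive = maximum activity change above -50%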;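 also: thallium influx rate constant from kinetic fluorescence after stimulation buffer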
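Thallium flux via FluxOr fluorescence (Red40 quencher, 45 min loading) in U2OS cells virally expressing the KCNH2 3.1 isoform (1.77 x 10^8 /mL virus, overnight at 37 C). Rate constants from 2-min kinetic reads post-stimulation, normalised to positive and negative controls.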
Akt phos inh – inhibitors of Akt phosphorylation; AID 651550; activity change, % for hits at 50 µM; hit rate 0.32% among 360,000; Neuro2A IGF-stimulated pAkt S473 HTRF, 20 min; stronger effect = lower value; in the data active = activity change below about -80%; inconclusive = mostly about -51% to -80%
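Neuro2A cells in DMEM with 0.5% FBS, overnight at 37 deg C, given compound at single 50 µM final, then IGF (6 nM final) for 20 min at 37 deg C. Lysed; phospho-Akt Ser473 by HTRF after 24 h, 665/615 ratio.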
A number is an active result; . = inactive; ? = inconclusive; / = not tested or not shown; ! = not active in a repeat. Sampled rows, rich in hits. Any-hit rate of the full collection: about 1.7%.

SMILES | RXFP1 antagonist | hERG WT inh | RXFP1 ag | KCNH2 3.1 inh | Akt phos inh
O=C(c1ccccc1)c1ccc(OCC(O)CNCc2ccc(F)cc2)cc1 (stereo not drawn) | . | . | . | . | .
C[C@@H]1CCC(=O)N(C[C@@H](C)CSc2ccc(Br)cc2)CC1 | / | . | . | -113 | .
O=C(O)CC/C(=N\NC(=O)c1ccccc1)c1cccs1 | . | . | . | . | .
Cc1cccc(NC(=O)Cn2cc(C(=O)C3CCCCC3)c3ccccc32)c1C | . | / | . | / | /
Cc1ncc(CN2CCN(Cc3ccccc3)C(CCO)C2)s1 (stereo not drawn) | . | . | . | . | .
CCNc1nc(N2CCOCC2)nc(N(c2ccccc2)c2ccccc2)n1 | . | . | . | . | -110.3%
CC1CC(C)(C)NC(C)c2ccccc21 (stereo not drawn) | . | . | . | . | .
COc1cc(CNC2CCCCCC2)cc(OC)c1 | . | . | . | -87.2 | .
COc1ccc(NC(=O)CSc2nc(=O)n(CCN3CCOCC3)c3c2CCC3)c(OC)c1 | . | . | . | . | .
CCn1c(=O)c(CCC(=O)N2CCN(c3ccccn3)CC2)c(C)c2c(C)nn(-c3cccc(C)c3)c21 | -103 | . | . | . | /
CC(C)(C)c1ccc(C(=O)NCC(c2cccnc2)N2CCc3ccccc3C2)cc1 (stereo not drawn) | -76.9 | / | . | / | /
CCn1c(SCC(=O)Nc2ccccc2F)nnc1-c1ccoc1C | . | . | . | -118 | .
COc1ccc(CCNC(=O)COC(=O)C23CC4CC(CC(Br)(C4)C2)C3)cc1 | . | -88 | . | . | .
CCc1cc(/C(Cc2csc(C)n2)=N/O)c(O)cc1O | . | . | . | . | -103.8%
N#Cc1nc(COc2ccc(Br)cc2)oc1N1CCN(Cc2ccccc2)CC1 | . | . | . | . | .
COc1ccc2c(C)cc(N3CCOCC3)nc2c1 | . | . | . | / | .
Cc1ccc(NC(=O)c2ccccc2F)c(NC(=O)c2ccccc2F)c1 | . | . | / | . | .
Cc1ccc(S(=O)(=O)N(C)C)cc1NC(=O)CSc1nncs1 | . | . | . | . | .
Cc1nonc1NC(=O)c1ccc(Cl)c(S(=O)(=O)N2CCCCC2)c1 | . | . | . | . | -98%
COc1ccc(C(=O)C2CCCN(Cc3cc(Cl)ccc3O)C2)c(OC)c1 (stereo not drawn) | . | . | . | -74.2 | .
O=C(CSc1nc2ccccc2[nH]1)NCCc1ccc(Cl)cc1 | . | -120.6 | . | . | .
Cc1ccc(NC(=O)N2CCCC2C(=O)NCCc2ccccc2)cc1 (stereo not drawn) | . | . | . | . | -121.3%
COc1ccccc1S(=O)(=O)Cc1ccc(C(=O)NCCCN2CCN(c3ccc(F)cc3)CC2)o1 | . | . | . | . | .
COc1ccc(S(=O)(=O)N(C)C)cc1NC(=O)CSc1nncs1 | . | . | 17.8µM | . | .
Cc1cc(C(=O)COC(=O)c2ccc(NC(=O)CC#N)cc2)c(C)n1-c1ccc(OC(F)F)cc1 | -62 | . | / | . | .
SMILES | RXFP1 antagonist | hERG WT inh | RXFP1 ag | KCNH2 3.1 inh | Akt phos inh
CCCN(Cc1cc2cc(OC)ccc2[nH]c1=O)C(=O)c1ccco1 | . | . | . | . | .
CCOc1ccc(C(=O)Nc2nnc(SCc3cc(=O)n4ccccc4n3)s2)cc1 | . | / | ? | / | /
COc1ccc(C(CNC(=O)c2cccc(NS(=O)(=O)c3ccccc3)c2)N2CCCC2)cc1 (stereo not drawn) | . | . | / | . | .
CCN1C(=O)C(CC(=O)Nc2ccc(OC)cc2)N(CCCN2CCN(c3ccc(OC)cc3)CC2)C1=S (stereo not drawn) | . | . | . | . | .
CCCC(=O)N1c2nc(-c3ccco3)nn2C2(CCCCC2)[C@@H]2CCCC[C@@H]21 | -65.7 | / | . | / | /
Cc1ccc(C2=NOC(=O)/C2=C\C=C\c2ccccc2)cc1 | -108 | . | . | . | .
Cc1c(NC(=O)c2ccc(F)c(S(=O)(=O)N3CCOCC3)c2)c(=O)n(-c2ccccc2)n1C | . | . | . | . | -106.1%
O=C(Cn1nc(-c2ccc3c(c2)OCCO3)ccc1=O)Nc1ccc(-n2cnnn2)cc1 | . | . | . | . | .
COc1ccccc1CN1CCC(n2nccc2NC(=O)c2ccccc2Cl)CC1 | . | . | . | . | .
CCc1ccc(CNc2ccc3c(c2)ncn3C(C)(C)C)cc1 | . | / | . | / | .
CCC(Sc1nc2cc3c(cc2c(=O)n1CCCC(=O)NCc1ccc2c(c1)OCO2)OCO3)C(=O)NCCCOC (stereo not drawn) | -106 | / | . | / | /
Cc1nc2scc(C)n2c(=O)c1S(=O)(=O)N1CCN(c2ccccn2)CC1 | . | . | 25.1µM | . | .
Cc1ccc(CSc2nnnn2C)cc1 | . | . | . | -98 | .
CC(=O)Nc1sc(/C(C#N)=C\c2cccc(Cl)c2)nc1-c1ccc(C)cc1 | . | . | . | -70 | .
Cc1ccc(CNC(=O)c2cc3c(=O)n4ccccc4nc3n(CC3CCCO3)c2=N)cc1 (stereo not drawn) | . | . | . | -71 | .
O=C(C1=C(O)C(=O)N(CCc2ccccc2)C1c1cccs1)c1ccco1 (stereo not drawn) | . | . | ? | -124 | .
CC1CCCN(CCCOc2ccc(Br)cc2Cl)C1 (stereo not drawn) | ? | . | . | -105 | .
COc1ccc(CC(=O)NCc2ccc(-n3cccc3)cc2)cc1OC | . | . | . | . | .
CCc1ccc(OCCCC(=O)Nc2nnc(C3CCCO3)s2)cc1 (stereo not drawn) | . | -248 | . | . | .
COCCCN1C(=O)C(O)=C(C(=O)c2ccco2)C1c1ccccc1 (stereo not drawn) | . | . | ? | . | -108%
Cc1cc(Nc2ccc(Br)cc2)n2nc(-c3ccccc3C)nc2n1 | / | / | . | / | /
CCN(CC)CC(O)Cn1c2ccccc2c2ccccc21 (stereo not drawn) | . | . | . | . | .
OCCC1CN(Cc2cccn2-c2nccs2)CCN1Cc1ccc(F)c(F)c1 (stereo not drawn) | . | . | . | -85 | .
Cc1nn(Cc2ccc([N+](=O)[O-])cc2)c(=O)n1-c1ccc(Cl)cc1 | . | . | . | -77.6 | .
CCOC(=O)N1CCN(C(=O)C2CCN(C(=O)c3ccccc3C)CC2)CC1 | -102 | . | / | . | .
CC[C@@]12C(=O)N(c3cccc(F)c3)C(=O)N1[C@H](c1cccc(C)c1)[C@@H]1C(=O)N(Cc3ccccc3)C(=O)[C@@H]12 | / | . | . | . | .
COCCn1nnnc1C(c1ccc2ncccc2c1)N1CCN(c2ccccc2F)CC1 (stereo not drawn) | . | . | . | . | -104%
CCc1ccc(CN2CCCC(C(=O)Nc3ccccc3-c3ccc(OC)cc3)C2)o1 (stereo not drawn) | -77.1 | . | . | . | .
CNc1cncc(-c2cccc(C(=O)NCCN(C)C)c2)n1 | / | / | / | / | .
Cc1ccc2nc(N3CCN(CCO)CC3)nc(-c3ccccc3)c2c1 | ? | . | . | . | .
